# Assay results as given in PubChem BioAssay AID590 (National Center for Advancing Translational Sciences (NCATS), 2007).
# About 6,500 (11%) of roughly 59,000 compounds were called active. Another 15% or so got no clear call; they are omitted. No stated cut-off is given here; in the data, active means max dye-equivalent concentration above about 10 nM; inconclusive means mostly about 1.1 nM to 9.6 nM; inactive means weaker than that. This excerpt belongs to a sample that is enriched for actives.
# Test: qHTS Assay for Spectroscopic Profiling in A350 Spectral Region
# Conditions: Compound autofluorescence, 340/450 nm, Alexa 350 dye-equivalents; stronger effect = higher value
# Text: NIH Molecular Libraries Screening Centers Network [MLSCN]
# NIH Chemical Genomics Center [NCGC]
# Occasionally, the artifactual effect may originate from the compounds own spectral or other biophysical properties which generally tend to track its assay concentration. Pre-screening/profiling the library with respect to the compounds spectral properties should help one exclude false positives early on. While the most informative fluorescent profiling data set is obtained by performing a full excitation and emission scan of each well by using a monochromator-based plate reader, such an approach is practical only on a very limited scale as scanning each well requires long time. An alternative approach, applied here, is to perform plate reader scans using selected excitation and emission wavelength pairs to generate a multidimensional relational database that correlates compound concentration and the respective relative fluorescence intensity at a given wavelength set. A standard curve of Alexa 350 (A 350) present on each plate as six-point concentration series, was used to compute a normalized fluorescence response, termed dye-equivalent concentration, for each compound at each concentration.
# NCGC Assay Protocol Summary:
# 100 mM Tris buffer, pH 8.0
# The wells in columns 1 through 4 of a Kalypsys polypropylene 1536-well compound plate were filled with standard solutions of fluorophore corresponding to the spectral region of interest. Solutions of A 350 were placed in the following wells: I1, J1: 3 mM, I2, J2: 300 uM, I3, J3: 30 uM, I4, J4: zero (DMSO), K1, L1: 3 uM, K2, L2: […], K3, L3: 300 nM, K4, L4: zero (DMSO).
# Six uL of buffer were dispensed to 1536-well Greiner black plates. Compounds and dye standards (23 nL) were transferred via Kalypsys PinTool. The plates were incubated for 15 min at room temperature, and then read on ViewLux (Perkin-Elmer) High-throughput CCD imager using 340 nm and 450 nm excitation and emission filter set.
# Keywords: NIH Roadmap, MLSCN, MLI, MLSMR, qHTS, NCGC, A350, A-350, Fluorescent Profiling.
row,Structure (SMILES),max dye-equivalent concentration
1,CCOC(=O)N1CCN(C(=O)c2ccc3nc4cc(Cl)ccc4c(=O)n3c2)CC1,1300 nM (active)
2,CC(C)C(c1nnnn1CCc1ccccc1)N1CCN(C(=O)c2ccco2)CC1 (centres undefined),inactive
3,Cc1cc(C)c2c(n1)nn1c(-n3ccnc3)cc(C)nc21,260 nM (active)
4,COc1ccccc1C(=O)n1nc(-c2ccccc2)nc1N,inactive
5,CCCn1c(=O)c2ccccc2n2c(SCC(=O)/C(C#N)=C(\C)N)nnc12,inactive
6,CC1=C(C(=O)Nc2ccccc2)C(c2cccs2)C(C#N)=C(SCC#N)N1 (centres undefined),inactive
7,COCCNC(=O)c1ccccc1-c1nc(-c2ccccc2Cl)no1,inactive
8,CC(C)NC(=O)CCCn1c(=S)[nH]c2cc3c(cc2c1=O)OCO3,inactive
9,CCOC(=O)c1c(C2CC2)csc1NC(=O)CSCc1c(C)noc1C,inactive
10,COc1ccc(Cl)cc1S(=O)(=O)Nc1cccc(C(=O)O)c1,inactive
11,CCNc1ncc2nc(CCc3ccccc3)c(=O)n(-c3ccc(OC)cc3)c2n1,15 nM (active)
12,Cc1ccc(Cn2c(C)nc3c(c2=O)c2nc4ccccc4nc2n3Cc2ccco2)cc1,1000 nM (active)
13,Cc1ccsc1C(C(=O)NC1CCCCC1)N(C(=O)Cc1cccs1)C1CC1 (centres undefined),inactive
14,CC(C)Cc1ccc(S(=O)(=O)N2CCN(C(=O)c3ccco3)CC2)cc1,inactive
15,N#CCSc1nc2ccccc2c(=O)n1-c1ccccc1,inactive
16,CC(=O)N1CCC2(CCCN(Cc3ccccc3)C2)CC1,inactive
17,O=C(c1cc(C(F)(F)F)cc(C(F)(F)F)c1)N1CCC2(CC1)CN(c1ccncc1)C2,inactive
18,CCOC(=O)CN(C)Cc1c[nH]c2ccccc12,inactive
19,CCOC(=O)N1CCN(C(=O)c2n[nH]c(=O)c3ccccc23)CC1,inactive
20,Cc1cc(C)cc(N(C(C)C(=O)Nc2c(C)n(C)n(-c3ccccc3)c2=O)S(C)(=O)=O)c1 (centres undefined),inactive
21,COc1ccccc1-n1cnc2cc(NS(=O)(=O)c3ccccc3)ccc21,inactive
22,O=C1c2ccccc2C(O)N1Cc1ccccc1 (centres undefined),26 nM (active)
23,O=C(c1ccccc1)N1CCN(C(=O)N2CCCCC2)CC1,inactive
24,C=CCNC(=O)C12CC3CC(C1)CC(C(=O)NCC=C)(C3)C2,inactive
25,COC(=O)c1ccc(C2CC(=O)Nc3cc(OC)c(OC)cc32)cc1 (centres undefined),inactive
26,Cc1cc(NC(=O)c2cnn3cccnc23)n(-c2ccccc2)n1,inactive
27,CNC(=O)CSc1nnnn1-c1ccc(C)cc1C,inactive
28,CC(=O)Nc1ccc(-c2nn3c(C)nnc3s2)cc1C,inactive
29,CCCCOc1ccccc1/C=c1/sc2nc(-c3oc4ccccc4c3C)nn2c1=O,inactive
